Experimental data taken from PubChem BioAssay AID1159580 (chemical genetic matrix, 2015).
Values joined by “and” are separate entries in the source; they are usually repeats but may differ in a detail not shown here. Identical values can stand only once. About 2,000 (36%) of roughly 5,500 compounds were called active. About 18% were inconclusive and are not listed. No stated cut-off is given here; in the data, active means normalized growth mostly below about 0.91 (no sharp cut-off); inconclusive means no clear call, values can overlap the other calls; inactive means mostly above about 0.92. The list shows a part of the results.

Test: chemical genetic growth profiling, strain panel (AID 1159580);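 further: tested at 20 µM; growth read once vehicle control cultures reached saturation at 30 °C; 1 = growth at the plate median or of vehicle wells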
Details: S. cerevisiae deletion strains, growth OD

Measured: normalized growth

NS(=O)(=O)c1cc2c(cc1Cl)NC(C1CC3C=CC1C3)NS2(=O)=O (stereo unspecified)
inactive: locus YAL013W, strain DEP1, stronger effect = lower value 1 | locus YAL021C, strain ccr4, stronger effect = lower value 1 | locus YAL026C, strain drs2, stronger effect = lower value 0.99 | locus YAL030W, strain snc1, stronger effect = lower value 0.99 | locus YAL040C, strain CLN3, stronger effect = lower value 0.979 | locus YBL061C, strain skt5, stronger effect = lower value 1 | locus YBR009C, strain hhf1, stronger effect = lower value 0.982 | locus YBR021W, strain FUR4, stronger effect = lower value 1.03 | locus YBR023C, strain chs3, stronger effect = lower value 0.991 | locus YBR171W, strain sec66, stronger effect = lower value 0.981 | locus YBR229C, strain ROT2, stronger effect = lower value 0.96 | locus YBR231C, strain swc5, stronger effect = lower value 0.989 | locus YBR279W, strain paf1, stronger effect = lower value 0.996 | locus YCL011C, strain gbp2, stronger effect = lower value 0.989 | locus YCL016C, strain dcc1, stronger effect = lower value 0.995 | locus YCL029C, strain bik1, stronger effect = lower value 0.941 | locus YCL061C, strain MRC1 (second series), stronger effect = lower value 0.99 | locus YCL061C, strain MRC1, stronger effect = lower value 0.991 | locus YCL069W, strain vba3, stronger effect = lower value 0.997 | locus YCR088W, strain abp1, stronger effect = lower value 0.991 | locus YDL005C, strain med2, stronger effect = lower value 0.983 | locus YDL035C, strain GPR1, stronger effect = lower value 1.01 | locus YDL040C, strain nat1, stronger effect = lower value 0.994 | locus YDL074C, strain BRE1, stronger effect = lower value 1.01 | locus YDL101C, strain DUN1, stronger effect = lower value 0.967 | locus YDL134C, strain PPH21, stronger effect = lower value 0.99 | locus YDL185W, strain tfp1, stronger effect = lower value 0.959 | locus YDL192W, strain arf1, stronger effect = lower value 0.992 | locus YDR001C, strain nth1, stronger effect = lower value 0.985 | locus YDR069C, strain doa4, stronger effect = lower value 1.01 | locus YDR101C, strain arx1, stronger effect = lower value 1 | locus YDR137W, strain rgp1, stronger effect = lower value 1.01 | locus YDR150W, strain NUM1, stronger effect = lower value 0.981 and 1 | locus YDR159W, strain sac3, stronger effect = lower value 0.987 | locus YDR162C, strain NBP2, stronger effect = lower value 0.911 | locus YDR195W, strain ref2 0.963 | locus YDR297W, strain sur2, stronger effect = lower value 0.991 | locus YDR318W, strain mcm21, stronger effect = lower value 1.02 | locus YDR334W, strain swr1, stronger effect = lower value 0.995 | locus YDR335W, strain msn5, stronger effect = lower value 0.991 | locus YDR363W, strain ESC2, stronger effect = lower value 0.956 | locus YDR388W, stronger effect = lower value 1 | locus YDR392W, strain spt3, stronger effect = lower value 0.924 | locus YDR502C, strain sam2, stronger effect = lower value 0.978 | locus YEL003W, strain gim4, stronger effect = lower value 0.997 | locus YEL037C, strain rad23, stronger effect = lower value 0.999 | locus YEL061C, strain CIN8 (second series), stronger effect = lower value 0.984 | locus YEL061C, strain CIN8, stronger effect = lower value 0.989 | locus YER002W, strain NOP16, stronger effect = lower value 0.987 | locus YER015W, strain faa2, stronger effect = lower value 0.994 | locus YER016W, strain bim1, stronger effect = lower value 0.994 | locus YER110C, stronger effect = lower value 0.937 | locus YER111C, strain swi4, stronger effect = lower value 0.98 | locus YER155C, strain BEM2 (second series), stronger effect = lower value 0.974 | locus YER155C, strain BEM2, stronger effect = lower value 0.988 | locus YER167W, strain BCK2, stronger effect = lower value 1.04 | locus YFR010W, strain ubp6, stronger effect = lower value 0.988 | locus YGL078C, strain dbp3, stronger effect = lower value 0.986 | locus YGL086W, strain mad1, stronger effect = lower value 1.03 | locus YGL167C, strain pmr1, stronger effect = lower value 0.987 | locus YGL173C, strain kem1, stronger effect = lower value 0.994 | locus YGL227W, strain vid30, stronger effect = lower value 0.978 | locus YGL240W, strain doc1, stronger effect = lower value 0.977 | locus YGL248W, strain PDE1, stronger effect = lower value 0.979 | locus YGL253W, strain hxk2, stronger effect = lower value 0.995 | locus YGR078C, strain PAC10, stronger effect = lower value 1.01 | locus YGR135W, strain pre9, stronger effect = lower value 0.987 | locus YGR229C, strain SMI1, stronger effect = lower value 0.998 | locus YGR252W, strain gcn5, stronger effect = lower value 1.07 | locus YHR013C, strain ard1, stronger effect = lower value 0.962 | locus YHR027C, strain rpn1, stronger effect = lower value 0.993 | locus YHR030C, strain SLT2, stronger effect = lower value 1 and 1.02 | locus YHR079C, strain IRE1 (second series), stronger effect = lower value 1.01 | locus YHR079C, strain IRE1, stronger effect = lower value 1.02 | locus YHR094C, strain hxt1, stronger effect = lower value 0.998 | locus YHR129C, strain ARP1, stronger effect = lower value 0.994 | locus YHR142W, strain chs7, stronger effect = lower value 1 | locus YHR200W, strain rpn10, stronger effect = lower value 0.997 | locus YIL066C, strain RNR3, stronger effect = lower value 0.989 | locus YIL073C, strain SPO22, stronger effect = lower value 1.08 | locus YIL125W, strain kgd1, stronger effect = lower value 0.992 | locus YIR030C, strain dcg1, stronger effect = lower value 0.984 | locus YJL092W, strain hpr5, stronger effect = lower value 0.99 | locus YJL095W, strain BCK1 (second series), stronger effect = lower value 0.99 | locus YJL095W, strain BCK1, stronger effect = lower value 1.01 and 1.06 | locus YJL115W, strain asf1, stronger effect = lower value 0.997 | locus YJL129C, strain trk1, stronger effect = lower value 0.986 | locus YJL134W, strain LCB3, stronger effect = lower value 0.984 | locus YJL154C, strain vps35, stronger effect = lower value 0.988 | locus YJL164C, strain tpk1, stronger effect = lower value 0.997 | locus YJL166W, strain qcr8, stronger effect = lower value 0.997 | locus YJL168C, strain set2, stronger effect = lower value 0.992 | locus YJL187C, strain SWE1 (second series), stronger effect = lower value 0.975 | locus YJL187C, strain SWE1, stronger effect = lower value 0.989 | locus YJR043C, strain POL32, stronger effect = lower value 1.06 | locus YJR066W, strain TOR1, stronger effect = lower value 0.976
